Unmarked numbers belong to inactive results. The source made the active and inactive calls. How the calls were made is not given here.

The assay in a line: HDAC Secondary Assay for qHTS Assay for Epigenetic Modulators. To be noted: HeLa nuclear extract HDAC activity, fluorogenic substrate, 20 min; at 48 µM; stronger effect = lower value. The source says: NIH Molecular Libraries Screening Centers Network [MLSCN] NIH Chemical Genomics Center [NCGC] MLSCN Grant: 1 X01 MH079860-01 Assay Provider: Elisabeth D. Martinez, University of Texas SW Medical Center NCGC Assay Overview: This secondary assay characterizes selected actives identified in the qHTS of the Locus Derepression (LDR) assay (PubChem AID 597). The LDR assay detects the derepression of a GFP reporter that is stably integrated in a region of the genome of murine c127i mammary cells that is presumably silenced. Compounds that cause derepression of the locus to express GFP are identified by enumerating GFP positive cells using a laser-scanning microplate cytometer. Selected LDR actives were assayed for inhibition of histone deacetylase (HDAC) activity in HeLa nuclear extracts using a HDAC fluorometric kit (AK-500, Biomol International LP). This assay uses a substrate containing an acetylated lysine side chain that is deacetylated by HDAC enzymatic activity to generate a fluorophore.
NCGC Assay Protocol Summary HeLa nuclear extracts and acetylated profluorescent substrate were incubated with vehicle, 0.5 uM TSA, or 48 uM indicated LDR compound for 20 min at ambient temperature and fluorescence was measured. Background-subtracted activity was expressed as a percent of uninhibited extract. Tests were performed in 25 uL volume in 384-well black plates using the HDAC assay kit AK-500 (Biomol International LP). For further details, see R.L. Johnson, W. Huang, A. Jadhav, C.P. Austin, J. Inglese, E.D. Martinez, A Quantitative High-Throughput Screen Identifies Potential Epigenetic Modulators of Gene Expression, Analytical Biochemistry (2007), doi: 10.1016/j.ab.2007.12.028
In general terms: Quantitative high-throughput screening tests each substance at several concentrations.
Take `CCN(CC)c1ccc2cc(-c3nc4ccccc4[nH]3)c(=O)oc2c1`: the remaining HDAC activity was 112%.

Turning to `CC(/C=C/C(=O)NO)=C\[C@@H](C)C(=O)c1ccc(N(C)C)cc1`, the remaining HDAC activity was 1% (active).

For `CCN1CSC(=S)N(CC)C1`, the remaining HDAC activity is 103%.

For `CN(C)C(=O)CSc1cccc2cccnc12`, the remaining HDAC activity was 111%.

Take `O=Nc1ccc(O)c2ncccc12`: the remaining HDAC activity is 84%.

For `CC(C)C(=O)NC(c1ccco1)c1cc([N+](=O)[O-])c2cccnc2c1O` (stereo not drawn), the remaining HDAC activity was 112%.

With `CN1C(=S)SC(c2ccccc2)N(C)C1c1ccccc1` (stereo not drawn), the remaining HDAC activity was 107%.

Turning to `O=C(CSc1cccc2cccnc12)N1CCCC1`, the remaining HDAC activity is 120%.

For the compound `CC(C)C(=O)NC(c1ccc(N(C)C)cc1)c1ccc2cccnc2c1O` (stereo not drawn), the remaining HDAC activity was 99%.

For the compound `CC(C)C(=O)NC(c1ccco1)c1ccc2cccnc2c1O` (stereo not drawn), the remaining HDAC activity was 108%.

With `CN1CCN(Cc2cc(Cl)c3cccnc3c2O)CC1`, the remaining HDAC activity is 109%.

For `COc1ccc(C(NC(=O)C(C)C)c2ccc3cccnc3c2O)cc1` (stereo not drawn), the remaining HDAC activity was 106%.

With `O=C(CSc1cccc2cccnc12)NCc1ccccc1`, the remaining HDAC activity is 96%.

For the origin of these results see PubChem BioAssay AID1035 (National Center for Advancing Translational Sciences (NCATS), 2008).
